# The other results are listed elsewhere or left out. Calls of active or inactive are those of the source.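 The calls were made as follows: active = inhibition averaging 50% or more, tested at 20 µM; inactive = the rest.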
# System: diaphorase (Clostridium kluyveri)
# Assay: diaphorase inhibitors and chemical oxidizers, confirmation, counter-screen for P. falciparum G6PD inhibitor project, biochemical, fluorescence intensity, 30 µM NADPH (AID 504863);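 also: 0% = DMSO with enzyme and 100% = DMSO wells lacking diaphorase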
# Conditions: Diaphorase/resazurin coupled assay, resorufin fluorescence, at 20 µM, stronger effect = higher value
row,SMILES,inhibition
1,COc1ccc(CC(=O)NCC(=O)N/N=C/c2cc(Br)ccc2OC)cc1,70.8% (active)
2,O=c1[nH]c2ccccc2n2c(-c3ccccc3)nnc12,15.9% (inactive)
3,Cn1c(-c2sccc2OCc2cccc(C(F)(F)F)c2)n[nH]c1=S,10.1% (inactive)
4,COc1cccc(C(=O)Nc2nnc(S(=O)(=O)N3CCCCC3)s2)c1,57% (active)
5,COc1ccc(OCc2nnc3n2N=C(c2ccccc2)C(CC(=O)O)S3)cc1 (stereo unspecified),1.64% (inactive)
6,O=C1/C(=C\c2ccc([N+](=O)[O-])cc2)CS(=O)(=O)C/C1=C/c1ccc([N+](=O)[O-])cc1,-12.8% (inactive)
7,COc1cccc(C(=O)Nc2nnc(S(=O)(=O)N3CCOCC3)s2)c1,54.9% (active)
8,C=CCc1ccccc1OCC(=O)N/N=C/c1ccccc1OCC,43.5% (inactive)
9,COc1ccc(CCn2c(NN=C3CCCC3)nc3c2c(=O)[nH]c(=O)n3C)cc1,-4.07% (inactive)
10,Cc1ccc(NC(=O)Cn2sc3ccccc3c2=O)cc1,11.3% (inactive)
11,Cc1ccc(/C=C/C(=O)Nc2ccc([N+](=O)[O-])c(NC(=O)/C=C/c3ccc(C)o3)c2)o1,-7.03% (inactive)
12,O=C(Nc1nnc(S(=O)(=O)N2CCOCC2)s1)c1cccc(Br)c1,48.1% (inactive)
13,O=C(NC1=CC(=O)c2ccccc2C1=O)c1ccccc1,60.6% (active)
14,CC(C)(C)NC(=O)COc1ccc(CNc2ccc3[nH]c(=O)[nH]c3c2)cc1,12.2% (inactive)
15,CCN1CCCC1CNC(=O)c1ccc2c(c1)NC(=O)/C(=C\c1ccccc1F)S2 (stereo unspecified),-9.58% (inactive)
16,COc1ccc2c(c1)c(=Cc1ccc(N(C)C)cc1)c1cc(-c3ccccc3)[n+](C)n12,15.6% (inactive)

row,SMILES,inhibition
1,O=C(Nc1nc(-c2ccncc2)cs1)C1COc2ccccc2O1 (stereo unspecified),-24.7% (inactive)
2,O=C1C=CC(=O)N1c1ccc(N2CCCCC2)cc1,-16.6% (inactive)
3,COc1c(O)ccc2c1CN1CCc3cc4c(cc3C1C2)OCO4 (stereo unspecified),8.58% (inactive)
4,O=[N+]([O-])c1c(NCCO)cc(Sc2nc3ccccc3s2)c2nonc12,0.96% (inactive)
5,COc1cccc(C(=O)Nc2nnc(S(=O)(=O)N(C)c3ccccc3)s2)c1,56.8% (active)
6,O=C(CN1CCN(c2ccc(O)cc2)CC1)Nc1cc(S(=O)(=O)N2CCOCC2)ccc1Cl,7.17% (inactive)
7,c1ccc(-c2cn3c(n2)CCc2ccc4cccnc4c2-3)cc1,45% (inactive)
8,CCN(CC)c1ccc2oc(=O)c(C)nc2c1,62.5% (active)
9,CCOC(=O)C1=C(c2ccc(OC)cc2)C(=O)c2ccccc2C1=O,85.7% (active)
10,O=C(Nc1nnc(S(=O)(=O)N2CCCCCC2)s1)c1cccc(Br)c1,41.6% (inactive)
11,OCCN1CCN(C(=S)c2ccc(-c3ccccc3)cc2)CC1,2.65% (inactive)
12,CCSc1nnc(NC(=O)c2ccc(C)cc2)s1,56.5% (active)
13,Cc1cccc(C(=O)Nc2nnc(S(=O)(=O)N3CCCCCC3)s2)c1,36.1% (inactive)
14,Cc1ccnc(-n2sc3ccccc3c2=O)n1,-26.9% (inactive)
15,CCOc1ccccc1/C=N/NC(=O)CNC(=O)COc1ccccc1,88.1% (active)

# — PubChem BioAssay AID504863 (Sanford-Burnham Center for Chemical Genomics, 2011)
